# Test results published in the supplement of paper PMC13380429.
# Test system: Vero E6 infected with SARS-CoV-2
# Assay: morphology score (similarity to uninfected cells); higher = more like uninfected cells
# Conditions: 24 h
row,Compound,morphology score
1,Cc1cc(C)nc(SCC(=O)Nc2ncc(Cc3cccc4ccccc34)s2)n1 (10 µM),0.211
2,c1cnc2c([O][Ga]([O]c3cccc4cccnc34)[O]c3cccc4cccnc34)cccc2c1 [gallium-triquinolin-8-olate] (10 µM),0.775
3,C=C(C)CN1CC[C@]23c4c5ccc(O)c4O[C@H]2c2[nH]c4ccccc4c2C[C@@]3(O)C1C5 (10 µM),0.0617
4,CN1CCN(c2ccc(/C=C(\C#N)c3ccccc3Br)cc2)CC1 (10 µM),-0.13
5,C[C@@H]1CN(CC(=O)Nc2ccc3c(c2)Cc2cccc(-c4cc(=O)cc(N5CCOCC5)o4)c2S3)C[C@H](C)O1 (10 µM),0.618
6,NCCC(=O)N[C@@H](Cc1c[nH]cn1)C(=O)O [carnosine] (0.833333 µM),0.0964
7,C[C@]12CC[C@H](O)C[C@H]1CC[C@@H]1[C@@H]2C[C@@H](O)[C@]2(C)[C@@H](C3=CC(=O)OC3)CC[C@]12O [digoxigenin] (0.833333 µM),-0.000579
8,CCOc1ccccc1OCC1CNCCO1 (stereo not given) [viloxazine] (10 µM),0.0033
9,CC(=O)OCC(=O)[C@@]1(O)[C@@H](C)C[C@H]2[C@@H]3CCC4=CC(=O)C=C[C@]4(C)[C@@]3(F)[C@@H](O)C[C@@]21C [betamethasone-acetate] (10 µM),-0.021
10,CN(C)C/C=C/C(=O)Nc1ccc(C(=O)Nc2cccc(Nc3ncc(Cl)c(-c4c[nH]c5ccccc45)n3)c2)cc1 (10 µM),-0.108
11,Cc1onc(-c2ccccc2Cl)c1C(=O)N[C@@H]1C(=O)N2[C@@H]1SC(C)(C)[C@@H]2C(=O)O [cloxacillin] (10 µM),0.00481
12,O=C1NC(=O)C(=Cc2ccc(-c3ccc(F)cc3)o2)S1 (stereo in doubt) (10 µM),0.0111
13,O=C1C=Cc2cc(Br)ccc2C1=O [bonaphthone] (10 µM),-0.0263
14,C#C[C@]1(OC(C)=O)CC[C@H]2[C@@H]3CCC4=CC(=NO)CC[C@@H]4[C@H]3CC[C@@]21CC (mixture of isomers) [norgestimate] (10 µM),0.111
15,CN=C(N)NCCC[C@H](N)C(=O)O [L-monomethylarginine] (10 µM),0.197
16,O=C([O-])C(O)[C@H](O)[C@@H](O)[C@H](O)[C@H](O)CO.O=C([O-])C(O)[C@H](O)[C@@H](O)[C@H](O)[C@H](O)CO.[Ca+2] (stereo not given in full) [calcium-gluceptate] (10 µM),-0.0282
17,O=C(O)c1cc(C(=O)O)c(C(=O)N(Cc2cccc(Oc3ccccc3)c2)[C@H]2CCCc3ccccc32)cc1C(=O)O (10 µM),0.189
18,C[C@H](NC[C@H](O)CP(=O)(O)CC1CCCCC1)c1ccc(Cl)c(Cl)c1 (10 µM),-0.206
19,CNC(=O)N(C)N=O [nitrosodimethylurea] (10 µM),0.0639
20,Cc1ncc(-c2csc(N=C(N)N)n2)[nH]1 [zaltidine] (10 µM),0.0534

row,Compound,morphology score
1,C[C@@]1(F)[C@H](O)[C@@H](CO)O[C@H]1n1ccc(N)nc1=O (10 µM),0.0439
2,COc1ccc(CCO[C@@H]2CCCC[C@H]2N2CC[C@@H](O)C2)cc1OC [vernakalant] (10 µM),0.109
3,CNC(=O)[C@@H](NC(=O)[C@H](CC(C)C)[C@H](O)C(=O)NO)C(C)(C)C [marimastat] (10 µM),-0.0923
4,NC(=O)Cc1cccc(C(=O)c2ccccc2)c1N [nepafenac] (10 µM),0.0605
5,Cc1cnc(-c2cc(N3CCN(C(=O)CCS(C)(=O)=O)CC3)ncc2Cl)c(C)c1 (10 µM),0.241
6,CNCCCCOc1ccccc1Cc1ccccc1 [bifemelane] (10 µM),0.517
7,CSC[C@H](N)C(=O)O [S-methylcysteine] (10 µM),0.000717
8,CC[C@@]1(O)C(=O)OCc2c1cc1n(c2=O)Cc2cc3cc(O)ccc3nc2-1 [10-hydroxycamptothecin] (10 µM),-0.13
9,O=C(O)CCC(=O)OC[C@@H](NC(=O)C(Cl)Cl)[C@H](O)c1ccc([N+](=O)[O-])cc1 [chloramphenicol-sodium-succinate] (10 µM),0.049
10,NS(=O)(=O)c1ccc2c(c1)C1C=CCC1C(c1ccc(Br)cc1)N2 (stereo not given) (10 µM),-0.0557
11,CCCCCCCCCCCC(=O)O [lauric-acid] (10 µM),0.185
12,CCOC(=O)OC(C)OC1=C(C(=O)Nc2ccccn2)N(C)S(=O)(=O)c2ccccc21 (stereo not given) [ampiroxicam] (10 µM),-0.00273
13,O=C(N[C@H](CO)[C@H](O)c1ccc([N+](=O)[O-])cc1)C(Cl)Cl [chloramphenicol] (10 µM),-0.278
14,Nc1nc(O)c2[nH]nnc2n1 [azaguanine-8] (0.833333 µM),0.322
15,NCCCNCCSP(=O)(O)O [amifostine] (10 µM),0.164
16,CNNCc1ccc(C(=O)NC(C)C)cc1 [procarbazine] (10 µM),0.133
17,CNCC(=O)O [sarcosine] (10 µM),0.0271
18,O=C(Nc1ccc(F)cc1)N1CCc2ccccc2[C@@H]1c1ccc(C(F)(F)F)cc1 (10 µM),0.195
19,Cc1cc(CN2CCN(c3c(Br)cnc4nc(-c5ccc(N6CCN(C)CC6)cc5)[nH]c34)CC2)no1 (10 µM),0.247
20,N=C(N)NCCC[C@H](N)C(=O)O [L-arginine] (10 µM),0.0506
